Assay results taken from PubChem BioAssay (NCATS).
Where “and” joins values, the source holds several entries; their conditions need not be identical. Identical values can stand only once. Results filed as inconclusive are left out. Calls of active or inactive are those of the source. Calls follow the shape of the dose curve; as a rule, active = well fitted inhibition curve with a large enough effect; inconclusive = small, poorly fitted or top-dose-only effect; inactive = no such curve, though single readings can be large or run the other way.

Experiment: Primary qHTS for inhibitors of nuclear receptor binding SET domain protein 2 (NSD2) in an RCH-ACV wild type WT cells (2C) (AID 1645877); also: nearly all actives have a fitted effect of over 70% in size
Conditions: RCH-ACV (leukaemia line) NSD2 WT (2C) viability, CellTiter-Glo, 72 h; series mostly up to 44.9 µM; activity change, negative = cell killing: at the top concentration
% is scaled to controls: 0 for no effect and ±100 for the full control effect; potency is read from the fitted curve at half-maximal effect.

| SMILES | Potency | activity change, negative = cell killing | outcome |
| --- | --- | --- | --- |
| O=C(O)c1cc(=O)c2c(OCC(O)COc3cccc4oc(C(=O)O)cc(=O)c34)cccc2o1 | inactive | – | – |
| O=C(O)c1cn(-c2ccc(F)cc2)c2cc(N3CCNCC3)c(F)cc2c1=O | inactive | – | – |
| CN1CCC(=C2c3ccccc3CCc3sccc32)CC1 | 23.5 µM (active) | – | – |
| Cc1ccc(C)c(OCCCC(C)(C)C(=O)O)c1 | – | 6.65% (inactive) | – |
| CCCOc1ccc2nc(NC(=O)OC)[nH]c2c1 | 366 nM (active) and 263 nM (active) | – | – |
| CC1(C)NC(=O)N(c2ccc([N+](=O)[O-])c(C(F)(F)F)c2)C1=O | inactive | – | – |
| C[C@H](Cc1ccc(O)c(O)c1)[C@@H](C)Cc1ccc(O)c(O)c1 | 11.8 µM (active) and 7.31 µM (active) | – | – |
| c1cnc2cc3c(cc2n1)C1CNCC3C1 | inactive | – | – |
| COC(=O)C1=C(C)NC(C)=C(C(=O)OCCCN2CCC(c3ccccc3)(c3ccccc3)CC2)C1c1cccc([N+](=O)[O-])c1 (stereo not given) | 6.61 µM (active) and 5.96 µM (active) | – | – |
| CN(C)c1ccc(O)c2c1C[C@H]1C[C@H]3[C@H](N(C)C)C(=O)C(C(N)=O)=C(O)[C@@]3(O)C(=O)C1=C2O | – | -16.7% (inactive) | – |
| NNc1nncc2ccccc12 | – | -6.81% [at 17.3 µM] (inactive) | – |
| Cc1cc(O)c2c(c1)C(=O)c1cc(O)cc(O)c1C2=O | – | – | inactive |
| COCCCOc1ccnc(CS(=O)c2nc3ccccc3[nH]2)c1C (stereo not given) | – | -0.248% (inactive) | – |
| CCN(CC)C(=S)SSC(=S)N(CC)CC | 394 nM (active) and 4.22 µM (active) and 2.95 µM (active) | – | – |
| O=C(O)c1cccc(-c2noc(-c3ccccc3F)n2)c1 | – | -0.47% (inactive) | – |
